Compound activity (PubChem BioAssay)
Hits are enriched below; roughly 11% of the tested compounds scored in any of these assays.
VP16 counter = Gal4-VP16 reporter inhibition counter-screen; Potency, µM (top dose mostly 53.6 µM), for the others: top-dose activity, negative = inhibition, hits mostly inhibitors; 3.5% of 310,000 active; AID 2546; Drosophila S2 Gal4-VP16 UAS-luciferase, luminescence, 20 h;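 further: Gal4-VP16 expression switched on by copper sulfate through the metallothionein promoter; potency means the concentration at half of the fitted maximal effect; on the % scale 0 is the no-effect control and ±100 the full control effect; nearly all actives have a fitted effect of over 50% in size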
SW480 rerep = inducers of DNA re-replication in SW480 colon cancer cells. 1.8% of 340,000 active. Potency, µM (doses to about 46.1 µM), inactives show at the top dose re-replication activation, hits mostly activators. SW480 DNA re-replication, Hoechst DNA content imaging, 48 h; further: potency means the concentration at half of the fitted maximal effect; % of control where 0% means no effect; nearly all actives have a fitted effect of over 55% in size
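First, 250 cells per well were seeded. Next, compound or vehicle (23 nL) was pinned in, plates sat 48 hr at 37 C. Finally Hoechst was added for 40 min before fluorescence scanning.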
IL-1B inflam inh = inhibitors of inflammasome signaling (IL-1 beta secretion) | AID 743279 | 4.7% of 360,000 active | activity change, % at 57.5 µM | THP-1 LPS/ATP IL-1B secretion, AlphaLISA, 16 h; hits give low values; in the data active means activity change below about -50%; inconclusive means mostly about -30% to -49%; further: on the % scale 0 is the no-effect control and ±100 the full control effect
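THP-1 cells pretreated 1 hr with compounds (up to 57.5 uM final), then stimulated with LPS (250 ng/mL final) plus ATP (1.25 mM final); secreted IL-1B measured by AlphaLISA after 16 hr, decreased signal indicating inhibition.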
MCF10A rerep = inducers of DNA re-replication in MCF 10A breast cells | MCF 10A DNA re-replication, Hoechst nuclear intensity, 48 h | AID 624296 | Potency, µM (doses to about 46.1 µM), for inactives: at the top dose activity, positive = re-replication, usual class: activators | 2.9% of 350,000 active; further: potency means the concentration at half of the fitted maximal effect; % of control where 0% means no effect; nearly all actives have a fitted effect of over 50% in size
RORg inh = blocks mouse ROR gamma transcriptional activity. Drosophila S2 Gal4-RORgamma UAS-luciferase reporter, 20 h. Potency, µM (highest dose often 53.6 µM), without a hit: at the highest dose activity change, negative = inhibition, hits mostly inhibitors. 5.4% of 310,000 active; further: potency means the concentration at half of the fitted maximal effect; on the % scale 0 is the no-effect control and ±100 the full control effect; nearly all actives have a fitted effect of over 60% in size
Target sequence (P51450 whole entry, looked up, the tested form may be a part): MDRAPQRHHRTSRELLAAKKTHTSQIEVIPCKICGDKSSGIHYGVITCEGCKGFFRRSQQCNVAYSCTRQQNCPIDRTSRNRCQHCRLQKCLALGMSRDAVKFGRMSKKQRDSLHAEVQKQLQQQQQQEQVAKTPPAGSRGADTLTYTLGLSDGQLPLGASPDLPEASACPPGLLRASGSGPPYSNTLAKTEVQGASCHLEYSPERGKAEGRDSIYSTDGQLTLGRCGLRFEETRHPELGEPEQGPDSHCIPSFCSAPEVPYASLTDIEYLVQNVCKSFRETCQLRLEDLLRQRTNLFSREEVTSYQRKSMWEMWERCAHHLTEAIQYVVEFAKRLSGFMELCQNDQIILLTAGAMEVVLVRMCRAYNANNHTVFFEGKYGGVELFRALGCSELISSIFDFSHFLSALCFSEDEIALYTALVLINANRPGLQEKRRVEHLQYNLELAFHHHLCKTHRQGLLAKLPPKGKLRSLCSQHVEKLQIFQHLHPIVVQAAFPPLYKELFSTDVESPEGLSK
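Drosophila S2 cells stably expressing Gal4-DBD/mouse RORγ fusion under metallothionein promoter plus UAS-luciferase; compound 1 h, then 700 uM CuSO4 induction for 20 h at ambient temperature; inhibition read as reduced luminescence.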
* = called active by the depositor; i = inactive; ? = inconclusive; . = not tested or not shown; [ ] = dose if it differs, or a comment. Unless noted, the call rests on the fitted dose curve; in most records, active means well fitted curve in the direction sought with a large enough effect; inconclusive means small, poorly fitted or top-dose-only effect, or another doubt; inactive means no such curve, though single readings can be large; an effect the other way counts as inactive or inconclusive.

SMILES	VP16 counter	SW480 rerep	IL-1B inflam inh	MCF10A rerep	RORg inh
O=C(NC(=S)NN1CCCCC1c1cccnc1)c1ccc(Cl)cc1Cl (centres undefined)	4.5µM*	2%	-15	-1%	1.6µM*
COc1ccc(NC(=O)c2cc(-c3ccncc3)nc3ccc(Br)cc23)cc1OC	20µM*	?	-6	?	?
N#Cc1cc(-c2ccccc2)nc(NN)n1	-19%	?	-12	16%	?
CCC(=O)Oc1oc(-c2ccccc2)nc1C=Nc1ccccc1OC	?	?	29	18µM*	19%
CN1C(C(=O)Nc2ccccn2)C(=O)c2sc(Cl)cc2S1(=O)=O (centres undefined)	-5%	-10%	.	-3%	1%[10 µM]
CN(C)/C=C/C(=O)c1cnc(-c2cccc(Cl)c2)s1	?	-1%	-28	0.65µM*	10%
CCOC(=O)c1c(NC(=O)c2ccc(Cl)s2)sc(C)c1C	0%	?	-11	?	2%
O=C1NC(Cc2ccc(O)cc2)c2nc3ccc(F)cc3c(=O)n2-c2cc3ccccc3cc21 (centres undefined)	.	.	-18	.	.
O=C(Cc1ccccc1F)Nc1nc(-c2ccc(F)cc2)cs1	1%	16%	-94*	?	?
Cc1ccc([C@H]2C[C@@H](O)[C@H](n3cc(-c4ccc(F)cc4)nn3)CN2Cc2cccs2)cc1	.	.	-15	.	.
Cc1cc(C)n2nc(C(=O)OCC(=O)Nc3ccc(F)cc3F)nc2n1	.	-2%	-6	9%	.
C[C@@H](NC(=O)[C@@H]1Cc2ccccc2CN1)C(=O)NCC1CCCO1 (some centres undefined)	-5%	1%	11	4%	1%
COc1cc(CNCCO)cc(Br)c1OCc1ccccc1Cl	0%	?	-15	?	-22%
CC1CCCC(C)N1S(=O)(=O)c1ccc(Cl)cc1 (centres undefined)	1%	0%	-3	4%	-33%
CCOc1ccc(NC(=O)CN2CCN(CC(=O)Nc3cccc(F)c3)CC2)cc1	8%	-4%	14	7%	34%
O=C(CN1C(=O)NC2(CCCC2)C1=O)OCc1cc(=O)n2cc(Br)ccc2n1	-93%	-11%	5	-3%	3.2µM*
COC(=O)[C@@]12C[C@@H](CC(=O)NCCCCc3ccccc3)C(=O)N(Cc3ccc4c(c3)OCO4)C1=CCC(C)(C)C2	.	.	-76*	.	.
O=C(NCc1cccc(C(F)(F)F)c1)c1ccc2sc(C3=C[C@@H](O)[C@@H](O)[C@@H](CO)O3)nc2c1	.	.	13	.	.
Cc1cccc(NC(=O)CSCC(=O)Nc2ccccc2N2CCCC2)c1	-15%	1%	-57*	2%	-4%
COCCNc1cc(C)nc2cc(-c3ccc(C)cc3)nn12	5%	16µM*	-7	?	?
Cc1cccc(/C=N/NC(=O)c2cccc(Cl)c2)n1	11µM*	?	-21	?	7.1µM*
O=C(Nc1ccccc1)O/N=C(\c1ccccc1)c1ccccn1	-7%	1%	0	-1%	11µM*
CCOC(=O)Nc1nc(-c2ccccc2)c(C(=O)c2ccc(Cl)cc2)s1	-4%	2.9µM*	36	?	-17%
CCn1c(SCC(=O)N2CCN(c3ccccc3)CC2)nc2c([nH]c3ccccc32)c1=O	-7%	-11%	i	-18%	-22%
NCCC[C@@H](CC(=O)N[C@@H]1CCNC[C@H]1C(=O)N[C@H](CC(=O)N[C@@H](CCC(=O)O)CC(=O)O)Cc1c[nH]c2ccccc12)NC(=O)C[C@H](Cc1ccccc1)NC(=O)[C@@H]1CNCC[C@H]1N	-7%	.	.	.	-20%
SMILES	VP16 counter	SW480 rerep	IL-1B inflam inh	MCF10A rerep	RORg inh
COc1ccc(CCNC(=O)[C@H](CC(C)C)NC(=O)N2CCn3c2nc2ccccc23)cc1OC	-1%	-2%	-66*	-5%	-1%
COc1ccc(NS(=O)(=O)c2cc(NC(=O)c3ccc(=O)[nH]n3)ccc2C)cc1	.	18µM*	47	?	.
COc1cccc(CN2CCC2(C)C(=O)Nc2cccc(NS(C)(=O)=O)c2)c1OC (centres undefined)	.	.	-5	.	.
COc1ccc(-c2coc3c(C(=O)NCc4ccc(OC)c(OC)c4)cccc23)c(C)c1	.	.	-21	.	.
CCc1ccc(C(C)NC(=O)/C=C/c2ccc(Br)cc2)cc1 (centres undefined)	-3%	18%	0	-5%	21%
CCOC(=O)c1sc(NC(=O)CSc2n[nH]c(-c3ccc(Cl)cc3Cl)n2)c(C#N)c1C	?	-3%	0	-186%[0.0737 µM]	11µM*
